In all, about 5,500 compounds went through this assay and about 2,000 (36%) were called active. Inconclusive results (about 18%) are left out. The list shows a part of the results. Unmarked numbers belong to inactive results. Cut-off read from the data, not from the text of the source: active = normalized growth mostly below about 0.91 (no sharp cut-off); inconclusive = no clear call, values can overlap the other calls; inactive = mostly above about 0.92.
Test: chemical genetic growth profiling, strain panel (AID 1159580);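 note: tested at 20 µM; growth read once vehicle control cultures reached saturation at 30 °C; 1 = growth at the plate median or of vehicle wells; lower values mean less growth of the strain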
Conditions: growth OD
[1] = S. cerevisiae deletion strains, locus YAL013W, strain DEP1, stronger effect = lower value
[2] = S. cerevisiae deletion strains, locus YBR229C, strain ROT2, stronger effect = lower value
[3] = S. cerevisiae deletion strains, locus YDL101C, strain DUN1, stronger effect = lower value
[4] = S. cerevisiae deletion strains, locus YDR150W, strain NUM1, stronger effect = lower value
[5] = S. cerevisiae deletion strains, locus YEL061C, strain CIN8, stronger effect = lower value
[6] = S. cerevisiae deletion strains, locus YGR078C, strain PAC10, stronger effect = lower value
[7] = S. cerevisiae deletion strains, locus YHR030C, strain SLT2, stronger effect = lower value
[8] = S. cerevisiae deletion strains, locus YHR087W, strain rtc3, stronger effect = lower value
[9] = S. cerevisiae deletion strains, locus YJL187C, strain SWE1, stronger effect = lower value
[10] = S. cerevisiae deletion strains, locus YJR043C, strain POL32, stronger effect = lower value
[11] = S. cerevisiae deletion strains, locus YJR075W, strain HOC1, stronger effect = lower value
[12] = S. cerevisiae deletion strains, locus YKL190W, strain CNB1, stronger effect = lower value
[13] = S. cerevisiae deletion strains, locus YLR039C, strain RIC1, stronger effect = lower value
[14] = S. cerevisiae deletion strains, locus YLR058C, strain SHM2 (second series), stronger effect = lower value
[15] = S. cerevisiae deletion strains, locus YLR085C, strain ARP6, stronger effect = lower value
[16] = S. cerevisiae deletion strains, locus YLR262C, strain YPT6, stronger effect = lower value
[17] = S. cerevisiae deletion strains, locus YML094W, strain GIM5, stronger effect = lower value
[18] = S. cerevisiae deletion strains, locus YMR219W, strain ESC1, stronger effect = lower value
[19] = S. cerevisiae deletion strains, locus YMR263W, strain SAP30, stronger effect = lower value
[20] = S. cerevisiae deletion strains, locus YNL153C, strain GIM3, stronger effect = lower value
[21] = S. cerevisiae deletion strains, locus YNL298W, strain CLA4 (second series), stronger effect = lower value
[22] = S. cerevisiae deletion strains, locus YNL322C, strain KRE1, stronger effect = lower value
[23] = S. cerevisiae deletion strains, locus YNR030W, strain Alg12, stronger effect = lower value
[24] = S. cerevisiae deletion strains, locus YPL055C, strain LGE1, stronger effect = lower value
[25] = S. cerevisiae deletion strains, locus YPL241C, strain CIN2, stronger effect = lower value
[26] = S. cerevisiae deletion strains, locus YPR135W, strain CTF4, stronger effect = lower value

COc1ccccc1N1CCN(S(=O)(=O)c2cc(C)c(Cl)cc2C)CC1
normalized growth [1]: 0.985
normalized growth [2]: 0.991
normalized growth [3]: 0.957
normalized growth [4]: 0.958
normalized growth [5]: 0.994
normalized growth [6]: 0.97
normalized growth [7]: 1.01
normalized growth [8]: 0.959
normalized growth [9]: 0.991
normalized growth [10]: 1
normalized growth [11]: 0.989
normalized growth [12]: 0.987
normalized growth [13]: 0.981
normalized growth [14]: 0.988
normalized growth [15]: 1.01
normalized growth [16]: 0.976
normalized growth [17]: 0.958
normalized growth [18]: 1
normalized growth [19]: 1
normalized growth [20]: 0.996
normalized growth [21]: 0.982
normalized growth [22]: 0.994
normalized growth [23]: 0.982
normalized growth [24]: 0.953
normalized growth [25]: 1.06
normalized growth [26]: 0.874
normalized growth (S. cerevisiae strains, strain wild type, stronger effect = lower value): 0.985

CC1=C(OS(=O)(=O)c2cc(C)c(Cl)cc2Cl)C(=O)CC1
normalized growth [1]: 0.993
normalized growth [2]: 0.956
normalized growth [3]: 0.968
normalized growth [4]: 0.986
normalized growth [5]: 1
normalized growth [6]: 0.98
normalized growth (S. cerevisiae deletion strains, locus YGR229C, strain SMI1, stronger effect = lower value): 0.968
normalized growth [7]: 0.85
normalized growth [8]: 0.974
normalized growth [9]: 0.986
normalized growth [10]: 0.991
normalized growth [11]: 0.984
normalized growth [12]: 0.976
normalized growth [13]: 0.849
normalized growth [14]: 0.968
normalized growth [15]: 0.955
normalized growth [16]: 0.866
normalized growth [17]: 1
normalized growth [18]: 0.985
normalized growth [19]: 0.977
normalized growth [20]: 0.971
normalized growth [21]: 0.914
normalized growth [22]: 0.97
normalized growth [23]: 0.968
normalized growth (S. cerevisiae deletion strains, locus YOL006C, strain TOP1, stronger effect = lower value): 0.897
normalized growth [24]: 1.24 [resistant] (active)
normalized growth [25]: 0.98
normalized growth [26]: 0.87
